The record followed here is PubChem BioAssay (NCI).

Experiment in all cases: NCI-60 one-dose screen, 48 h (100 = growth as untreated, 0 = no growth, -100 = all killed)
What all share (conditions): 10 µM unless noted

Assay [1] concerns NCI-H23 lung.
In assay [2] the test system is NCI-H226 lung.
Assay [3] deals with NCI-H322M lung.
Assay [4] has as its system HOP-62 NSCLC.
Assay [5] relates to NCI-H460 lung.
For assay [6], the system named is HOP-92 NSCLC.
Assay [7] has as its system NCI-H522 lung.
Assay [8] concerns A549/ATCC NSCLC.
Assay [9] concerns 786-0 renal.
The subject of assay [10] is COLO 205 colon.
Assay [11] relates to DU-145 prostate.
For assay [12], the system named is K-562 leukemia.
The test system of assay [13] is MALME-3M melanoma.
Assay [14] concerns MDA-MB-231 breast.
The subject of assay [15] is RXF 393 renal.
Assay [16] deals with SF-268 CNS.
Assay [17] concerns SF-295 CNS.
Assay [18] relates to SF-539 CNS.
Assay [19] has as its system UACC-257 melanoma.
Assay [20] deals with M14 melanoma.

Compounds without any hit were thinned out: in the full panel of roughly 83,000, 20% have a hit.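 Negative percent growth values reflect cell death: -40 means 40% of the cells present at the start died, and -100 means all died.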 Unmarked numbers belong to inactive results. The source made the active and inactive calls. Rule for the calls: active = growth percent below 10; inactive = the rest.

Take `O=C1c2ccccc2NC(c2cn(-c3ccccc3)nc2-c2cccs2)N1Cc1ccccc1` (stereo not drawn): the growth was 74% in assay [1]; 96.3% in assay [2]; 85.3% in [3]; 86.9% in [4]; 94.5% in assay [5]; 74.1% in assay [6]. The growth in assay [7] was 72.3%; in assay [8], 82.8%; in [9], 73.6%; in assay [10] it was 93.5%; in assay [11], 97.6%; in assay [12] it was 70.7%. The growth is 109% in assay [13]; 77.4% in assay [14]; 94.5% in assay [15]; 78.9% in [16]; 80% in assay [17]; 88.5% in [18]. Also, the growth in [19] is 103%; in assay [20], 80%.

As for `O=c1[nH]c(=S)[nH]c2nc[nH]c12`, the growth in [1] is 88.6%; in assay [2], 99.8%; in [3], 118%; in [4], 86.9%; in assay [5] it was 112%; in assay [6], 108%. Also, the growth was 100% in assay [7]; 99.1% in assay [8]; 91.6% in assay [9]; 123% in assay [10]; 107% in assay [11]; 89.2% in [12]. For the same molecule, the growth in assay [13] is 112%; in [14], 109%; in [15], 79.5%; in assay [16] it was 97.9%; in [17], 106%; in assay [18], 105%. Also, the growth was 96.6% in assay [19] and 90.7% in assay [20].

For `COc1ccc(-c2cc(=O)oc3ccc(Cl)cc23)cc1F`, the growth was 18.1% in assay [1]; 49.1% in assay [2]; 46.9% in [3]; 20.8% in [4]; 7.67% (active) in [5]; 33.6% in assay [6]. The growth is -27.8% (active) in assay [7]; 10.8% in [8]; 25% in assay [9]; -26.4% (active) in [10]; 14.7% in assay [11]; 7.21% (active) in assay [12]. In addition, the growth in assay [13] was 103%; in assay [14] it was 21.8%; in assay [15], 38.7%; in assay [16], 26.2%; in assay [17] it was 20.4%; in assay [18], -2.9% (active). For the same molecule, the growth was 47.3% in [19] and 15.3% in [20].

For the molecule `COc1ccccc1CNc1nc(N)nc2[nH]c3ccc(O)cc3c12`, the growth is 57.8% in assay [1]; 92.6% in [2]; 61.5% in [3]; 37% in [4]; 18.3% in assay [5]; 34.1% in assay [6]. Further, the growth in assay [7] is 18.7%; in [8] it was 40.6%; in assay [9] it was 83.2%; in assay [10], 33.6%; in assay [11], 91%; in assay [12], 11.1%. The growth was 53.6% in assay [13]; 26.8% in assay [14]; 78% in assay [15]; 64.7% in assay [16]; 49.6% in [17]; 45.5% in assay [18].

`Nc1ccc(Cl)cn1`: the growth in [1] is 97.7%; in assay [2] it was 95%; in assay [3], 104%; in assay [4] it was 95%; in assay [5] it was 105%; in assay [6], 87%. For the same molecule, the growth is 82.9% in assay [7]; 87.7% in assay [8]; 106% in assay [9]; 108% in assay [10]; 106% in assay [11]; 107% in assay [12]. Further, the growth in assay [13] was 99.7%; in assay [14] it was 101%; in [15], 113%; in [16], 100%; in assay [17], 97.3%; in assay [18], 96.4%.

In the case of `COc1ccc2[nH]c(-c3ccc(Cl)cc3)cc(=O)c2c1`, the growth in assay [1] was 94.5%; in [2], 97.6%; in assay [3], 92%; in [4], 104%; in assay [5], 100%; in assay [6], 88.6%. The growth in assay [7] is 86.7%; in [8] it was 96.3%; in assay [9] it was 88.3%; in [10] it was 105%; in [11], 105%; in assay [12], 97.4%. Moreover, the growth was 98.6% in assay [13]; 95.6% in assay [14]; 111% in assay [15]; 98.2% in assay [16]; 97% in [17]; 99.9% in assay [18]. Further, the growth in [19] was 98%.

For `CC(=O)Nc1cc(F)cc(C(F)(F)F)c1Cl`, the growth in assay [1] is 92.2%; in assay [2], 91%; in assay [3], 98.7%; in [4] it was 99.3%; in [5] it was 98.6%; in [6], 93.7%. Also, the growth was 100% in assay [7]; 103% in assay [8]; 94.3% in assay [9]; 109% in assay [10]; 108% in [11]; 112% in [12]. Moreover, the growth was 100% in [13]; 110% in assay [14]; 89.4% in assay [15]; 98.2% in [16]; 102% in assay [17]; 97.6% in assay [18]. The results for the growth in assay [19] and in [20] were 103% and 99.2%, respectively.

`COC(=O)[C@]12CC[C@@H](C)[C@H](C)[C@@H]1C1=CC[C@@H]3[C@@]4(C)C(c5ncon5)=C[C@@](C)(CO)C4=CC[C@@]3(C)[C@]1(C)CC2`: the growth is -26.2% (active) in [1]; -34.7% (active) in [2]; 21.8% in assay [3]; -8.97% (active) in assay [4]; -33.4% (active) in assay [5]; -49.9% (active) in [6]. For the same molecule, the growth in [7] was -77.5% (active); in assay [8] it was 29.5%; in assay [9] it was -23.8% (active); in assay [10] it was -46% (active); in assay [11], -71.5% (active); in assay [12], -21.2% (active). Besides, the growth in [13] was -73.6% (active); in [14], -49.3% (active); in assay [15], -73.2% (active); in assay [16] it was -7.68% (active); in assay [17] it was -46.8% (active); in [18] it was -86.2% (active).
